# Results: PubChem BioAssay AID504454 (NMMLSC, 2011)
# The campaign covered roughly 340,000 compounds. About 1,400 (0.41%) were called active. Only a selection was taken, and actives are over-represented in it overall. A number with no mark means an inactive call.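 Rule for the calls: active = response above a set limit, near 3 SD of response in nonfluorescent compounds (cut at about 42% in these data); inactive = the rest.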
# Target: Beta-2 adrenergic receptor (Homo sapiens) (UniProt P07550)
# Assay: agonist-induced loss of surface beta2AR – cell-based, FAP fluorogen, flow cytometry, primary screen (AID 504454)
# Conditions: Am2.2-beta2AR cells, FAP receptor internalization, hits give high values, concentration not given here
# Chain of Beta-2 adrenergic receptor (Homo sapiens) (P07550 whole entry, looked up): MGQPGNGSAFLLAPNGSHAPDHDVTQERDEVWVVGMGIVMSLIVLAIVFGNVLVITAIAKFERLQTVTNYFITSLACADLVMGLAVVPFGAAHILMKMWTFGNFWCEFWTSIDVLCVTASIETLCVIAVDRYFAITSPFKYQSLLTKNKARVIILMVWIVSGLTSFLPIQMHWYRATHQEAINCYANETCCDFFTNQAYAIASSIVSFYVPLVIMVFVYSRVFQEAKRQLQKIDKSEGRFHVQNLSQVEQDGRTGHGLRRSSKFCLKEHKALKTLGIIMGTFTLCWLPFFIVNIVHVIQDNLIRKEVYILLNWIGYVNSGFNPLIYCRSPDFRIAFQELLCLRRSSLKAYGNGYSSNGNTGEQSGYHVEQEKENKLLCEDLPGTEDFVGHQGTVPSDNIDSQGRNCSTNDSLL
row,SMILES,response
1,O=C(NCCCn1ccnc1)Nc1ccc(Cl)cc1Cl,-0.95%
2,COC(=O)c1ccccc1NC(=O)C1CCN(S(=O)(=O)c2cc(OC)ccc2OC)CC1,4.15%
3,CCCCCc1ccc(-c2ccc(C(=O)O)cc2)nc1,-1.17%
4,O=C(NC1=CC(=O)c2ccccc2C1=O)c1ccccc1,84% (active)
5,Cc1ccc(N2C(=O)CC(N3CCSCC3)C2=O)c(C)c1 (stereo not given),-0.71%
6,O=C(Nc1ccccc1Cl)/C(Cl)=C(\Cl)S(=O)c1ccccc1 (stereo not given),56.9% (active)
7,CCCn1c(C)cc(/C=C(\C#N)C(=O)OCC(=O)Nc2cc(OC)c(OC)c(OC)c2)c1C,-0.22%
8,O=C1c2oc3ccccc3c(=O)c2C(c2cccc(O)c2)N1c1ccccn1 (stereo not given),-12.8%
9,COc1cc(OC)cc(C(=O)NNC(=O)CCOc2ccccc2OC)c1,4.38%
10,CSCC(=O)N1CCCC(C(=O)c2cc(F)ccc2F)C1 (stereo not given),-14.2%
11,O=S(=O)(c1ccccc1)c1nc(Cc2ccccc2)oc1N1CCOCC1,6.12%
12,Cc1ccc(NC(=O)COC(=O)C2C3CC4OC(=O)C2C4C3)cc1Cl (stereo not given),5.53%
13,NC(N)=Nc1nc(-c2ccccc2)c2cc(Cl)ccc2n1,8.97%
14,Cc1nc2ccccc2nc(C)c1=NOCc1ccc(Cl)cc1Cl,-2.95%
15,CCOCCCNC(=O)c1c[nH]c2cc(C)ccc2c1=O,-5.06%
16,CS(=O)(=O)N1CCN(CC(=O)NC2CCCC2)CC1,-2.25%
17,COc1ccccc1/C=C/C(=O)NC(=S)N1CCOCC1,-6.28%
18,Cc1ccc2nc(-c3ccc(NC(=O)c4cccnc4)cc3)oc2c1,17.5%
19,COc1ccc2c(c1OC)C(=O)N(c1ccc(O)cc1)C2,5.16%
20,c1ccc(CSc2ncnc3c2sc2nc(N4CCOCC4)c4c(c23)CCCC4)cc1,10.1%
21,CCCN(CCc1ccccc1)C1CCc2c(O)cccc2C1 (stereo not given),56.8% (active)
22,CCCCCCSc1ccc(-c2nc3ccc(Cl)cn3c2NCc2ccccc2)cc1,-5.85%

row,SMILES,response
1,COc1ccc(CC(=O)Nc2nc(-c3ccc(F)c(F)c3)cs2)cc1OC,44% (active)
2,CCOC(=O)c1c(-c2ccccc2)oc2cc(Br)c(O)cc12,-5.83%
3,O=C(N/C(=C/c1ccc(Cl)cc1)C(=O)N1CCCCC1)c1ccco1,6.34%
4,Cc1ccc(SCC(=O)N2CCN(c3ccc(F)cc3)CC2)cc1,-23.7%
5,CC(C)CCN(C(=O)c1csnn1)C(C(=O)NC1CCCC1)c1ccccc1 (stereo not given),7.85%
6,CC(C)(C)OC(=O)N1CCC(NC(=O)c2[nH]cnc2C(=O)N[C@@H](Cc2ccccc2)C(=O)OCc2ccccc2)CC1,78.6% (active)
7,Cc1nc2ccccc2c(-c2ccccc2)c1C(=O)c1ccccc1,105% (active)
8,CCCCNC(=S)NNC(=O)c1cc(C)on1,8.38%
9,COC(=O)c1ccc(Sc2ccc(F)cc2)c(N)c1,-3.98%
10,Cc1nnc(SCC(=O)N/N=C/c2cn(-c3ccccc3)nc2-c2ccc(F)cc2)n1-c1ccccc1,54.1% (active)
11,CCOC(=O)c1c(-c2ccccc2)oc2cc(Br)c(O)c(C=O)c12,56.8% (active)
12,Cc1cc(C)c(C2C3=C(Nc4c2c(C)nn4-c2ccccn2)c2ccccc2C3=O)c(C)c1 (stereo not given),69.5% (active)
13,O=C(Nc1ccc([N+](=O)[O-])cc1)C1CC12CCC2 (stereo not given),-2.03%
14,COc1ccc(CCNC(=O)c2ccc3c(c2)NC(=O)C(N2CCOCC2)S3)cc1OC (stereo not given),3.69%
15,Cc1cccc(C=CC(=O)c2ccc(Cl)cc2)c1,0.41%
16,c1ccc(CC2CCN(c3nc4ccccc4n4cnnc34)CC2)cc1,68% (active)
17,Cc1ccc(C(=O)N/C(=C\c2ccco2)C(=O)N2CCSCC2)cc1C,-0.71%
18,CC(Cc1cccs1)NC(=O)c1cccc(Cl)c1 (stereo not given),5.14%
19,O=C(/C=C/Sc1ncn[nH]1)c1ccc(Cl)cc1,78.1% (active)
20,C#CCOCCOCCOCCNc1nc(N2CCN(C(=O)C([C@@H](C)O)n3cc([C@@H](N)CCCCN)nn3)CC2)nc(N2CCN(C(=O)[C@H](CCCCN)n3cc(CN)nn3)CC2)n1 (stereo not given in full),1.85%
21,O=c1[nH]c(=S)[nH]c(O)c1/C=C1\C=Nc2ccccc21,57.7% (active)
22,C#CCOCCOCCOCCNc1nc(N2CCN(C(=O)[C@H](CCCN=C(N)N)n3cc(C(N)[C@@H](C)CC)nn3)CC2)nc(N2CCN(C(=O)[C@H](CO)n3cc([C@@H](N)C(C)C)nn3)CC2)n1 (stereo not given in full),-10.2%

row,SMILES,response
1,COc1cc(C(C(=O)NC2CCCC2)N(C(=O)c2ccco2)c2ccccc2C(C)=O)cc(OC)c1OC (stereo not given),2.2%
2,CCc1cc(-c2nnc(SCC(=O)NC3CC3)n2C)cs1,-9.66%
3,CCOC(=O)C1CCN(CC(=O)Nc2ccc(OC)c(S(=O)(=O)N3CCCCC3)c2)CC1,11.9%
4,COc1ccc(CCNC(=O)C(=O)Nc2ccc3nc4n(c(=O)c3c2)CCCCC4)cc1OC,-7.18%
5,O=C(/C=C/c1ccc(Cl)c([N+](=O)[O-])c1)c1cccnc1,77.9% (active)
6,CCCOCC(O)CC(CC)C(=O)NNC(=S)Nc1ccccc1 (stereo not given),2.14%
7,O=S(=O)(Nc1ccc2cn[nH]c2c1)c1ccccc1,4.15%
8,C#CCOc1ccc(/C=C2/C(=O)ON=C2C)cc1OCC,-1.93%
9,Cc1cc(C)c(S(=O)(=O)n2cc(C(C)C(N)C(=O)O)c3ccccc32)c(C)c1 (stereo not given),3.12%
10,O=[N+]([O-])/C=C/c1ccc2c(ccn2Cc2ccccc2)c1,48.2% (active)
11,Cc1cc(N2CCOCC2)nc(-c2ccc(Br)cc2)n1,-1.94%
12,CCCNC(=O)N1CCC(c2ccc3c(c2)OCO3)CC1,6.03%
13,Cc1ccc(S(=O)(=O)NCCc2nnc3ccc(SCc4cccnc4)nn23)cc1,-8.28%
14,CSCCNC(=O)c1ccc2nc(Cc3ccccc3F)oc2c1,1.28%
15,CSc1ccc(S(=O)(=O)N2CCC(C(=O)NCCc3ccccc3)CC2)cc1,21.2%
16,O=C(Nc1cccnc1)c1ccc(Cl)cc1[N+](=O)[O-],0.76%
17,S=c1[nH]nc(Nc2ccccc2)s1,16.4%
18,Clc1ccc2nc(-c3ccccc3)nc(C(Cl)Cl)c2c1,50% (active)
19,CC(C)OC(=O)CN1C(=O)C(=O)c2ccccc21,7.48%
20,O=C1c2ccccc2C(=O)N1CCC#Cc1ccc2cc(C3(O)CCCCC3)oc(=O)c2c1,5.43%
21,NC[C@H](Cc1ccccc1)NCCc1cc(C(F)(F)F)cc(C(F)(F)F)c1,19%
22,O=S(=O)(NCCSc1ccccn1)c1ccc(Cl)cc1,-2.74%

row,SMILES,response
1,CCOC(=O)c1cnc2c(c(C)nn2CC)c1Cl,0.74%
2,CCn1c(CNc2ccc(OC)cc2)nnc1SCC(=O)c1ccc(OC)cc1,6.23%
3,CSc1ccc(CCNC(=O)C2CCN(c3nnc(-n4cccc4)s3)CC2)cc1,77.9% (active)
4,COCC1CCN(C(=O)CCc2nnc(C3(c4ccc(Cl)cc4)CCC3)o2)C1 (stereo not given),-4.25%
5,Cn1c(=S)sc2ccc3ccccc3c21,59.5% (active)
6,COc1ccc(CCNC(=O)CCc2ccccc2O)cc1OC,0.69%
7,CCCOc1ccc(C2c3c(oc4cc(C)c(C)cc4c3=O)C(=O)N2CCCN2CCOCC2)cc1 (stereo not given),-4.95%
8,Cc1cc(C)n(CCNS(=O)(=O)c2ccc(Cl)cc2)n1,-1.1%
9,CCCn1c(N)c(C(=O)CSc2nnc3n2CCCCC3)c(=O)[nH]c1=O,-3.04%
10,COCCn1c(C)cc(C(=O)CSc2nnc(C3CC3)n2C2CC2)c1C,6.93%
11,C#CCOCCOCCOCCNc1nc(N2CCN(C(=O)[C@H](CCC(=O)O)n3cc(CN)nn3)CC2)nc(N2CCN(C(=O)[C@H](CCC(=O)O)n3cc(CN)nn3)CC2)n1,-3.45%
12,COc1ccc(CCNC(=O)C2CCCN(S(=O)(=O)c3ccc(OC)cc3)C2)cc1 (stereo not given),-1.09%
13,Cc1n[nH]c(=O)c2c1nnn2Cc1ccc(F)cc1,2.64%
14,CCc1c(SCCC(=O)O)nc2ccccc2c1C,-4.7%
15,O=C(COC(=O)CCc1c[nH]c(=O)[nH]1)Nc1ccccc1Cl,-3.16%
16,COc1ccc(C[C@H]2CN3C(=NC[C@H]3C)N2CCNC(=O)CCC2CCCCC2)cc1,8.82%
17,CCOC(=O)[C@H]1[C@H]2COc3ccc(OC)cc3[C@@H]2N2C(=O)c3ccc(F)cc3NC(=O)[C@@]12C,-0.05%
18,Cc1cc(C)nc(S/C=C/C(=O)c2ccccc2)n1,41.9%
19,O=C(/C=C/c1ccco1)NC(=S)N1CCCCC1,88.5% (active)
